Molecules are shown by their SMILES. Where “and” joins values, the source holds several entries; their conditions need not be identical. Equal entries are not always repeated. Results filed as inconclusive are left out. Some structures have more than one record in an assay (separate samples or runs), and their calls can disagree. Calls of active or inactive are those of the source. Unless noted, calls come from the whole dose curve; as a rule, active = well fitted curve in the direction sought with a large enough effect in the repeat runs; inconclusive = weak or mixed curves; inactive = no such curve, though single readings can be large; an effect the other way counts as inactive or inconclusive.

Among the data in PubChem BioAssay (Tox21) are outcome and Potency values, retold here.

In test [1] the target is Thyrotropin receptor (Homo sapiens) (UniProt P16473). As to the kind of experiment: qHTS assay to identify small molecule antagonists of the thyroid stimulating hormone receptor (TSHR) signaling pathway (AID 1259385; calls by dose curve; note: nearly all actives have a fitted effect of over 20% in size). The method in brief: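 TSHR-HEK293 cells were plated and held 18 h at 37C/5% CO2, then given compound plus Ro20-1724 and stimulated with TSH at 1.5 ng/mL final. After 30 min at room temperature, cAMP was detected with cAMP-d2/anti-cAMP-cryptate (1 h) by fluorescence.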
Sequence of Thyrotropin receptor (Homo sapiens) (P16473 whole entry, looked up): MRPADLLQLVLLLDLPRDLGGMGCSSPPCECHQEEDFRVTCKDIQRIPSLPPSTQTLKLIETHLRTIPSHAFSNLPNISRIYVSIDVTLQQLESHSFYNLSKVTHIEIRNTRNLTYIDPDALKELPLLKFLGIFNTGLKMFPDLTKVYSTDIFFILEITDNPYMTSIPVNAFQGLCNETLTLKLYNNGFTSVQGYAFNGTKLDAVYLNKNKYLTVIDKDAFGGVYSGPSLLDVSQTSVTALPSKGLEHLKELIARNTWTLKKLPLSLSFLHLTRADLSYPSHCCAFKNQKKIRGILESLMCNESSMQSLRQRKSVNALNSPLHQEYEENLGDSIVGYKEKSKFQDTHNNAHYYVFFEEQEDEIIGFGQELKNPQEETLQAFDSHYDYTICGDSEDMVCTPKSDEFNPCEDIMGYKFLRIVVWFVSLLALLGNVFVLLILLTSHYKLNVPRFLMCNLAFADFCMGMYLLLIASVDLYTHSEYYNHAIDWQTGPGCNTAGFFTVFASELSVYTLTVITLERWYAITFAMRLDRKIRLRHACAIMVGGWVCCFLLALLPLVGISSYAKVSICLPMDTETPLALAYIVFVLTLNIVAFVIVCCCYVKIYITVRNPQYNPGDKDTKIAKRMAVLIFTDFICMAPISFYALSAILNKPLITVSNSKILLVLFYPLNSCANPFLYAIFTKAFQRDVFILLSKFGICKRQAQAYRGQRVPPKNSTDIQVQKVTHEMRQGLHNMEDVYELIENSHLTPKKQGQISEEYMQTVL
For orientation: qHTS replaces the single test concentration by a dilution series.

Test [2] can be described thus: qHTS assay to identify small molecule agonists of the estrogen receptor alpha (ER-alpha) signaling pathway in the presence of an antagonist - cell viability counter screen (AID 1259386).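 Note: cells exposed to compounds for 22 h at 37 °C before the viability read; nearly all actives have a fitted effect of over 30% in size.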 Note: potency is the fitted concentration of half-maximal effect. Summed up:
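ICI-182,780 at 10.0nM final accompanies the compound titration (15 concentrations, 22hr, 37C) on VM7Luc4E2 cells. The CellTiter-Fluor fluorescence readout runs in the same wells as the luciferase assay.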

Test [3] addresses Progesterone receptor (Homo sapiens) (UniProt P06401). Description: qHTS assay to identify small molecule agonists of the progesterone receptor (PR) signaling pathway (AID 1346784; calls by dose curve; note: nearly all actives have a fitted effect of over 30% in size). Summed up: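 Cells (PR-UAS-bla HEK 293T, GripTite) were plated in assay medium containing 2% charcoal-stripped FBS and incubated 6 hr. Test compounds in DMSO were added for 16 hr at 37C. FRET substrate was then loaded for 2 hr at room temperature before fluorescence reading.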

Test [4] can be described thus: qHTS assay to identify small molecule antagonists of the progesterone receptor (PR) signaling pathway - cell viability counter screen (AID 1346798). Note: series mostly up to about 92 µM; nearly all actives have a fitted effect of over 50% in size. The method in brief:
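Counter screen for cytotoxicity: viability of PR-UAS-bla HEK293T cells was measured with CellTiter-Glo luminescence following 16 hr compound exposure in the presence of R5020.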

Test [5] is described as follows: qHTS assay to identify small molecule antagonists of the TGF-beta/Smad signaling pathway - cell viability counter screen (AID 1346824). Note: nearly all actives have a fitted effect of over 50% in size. Summed up: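 SBE-bla HEK 293T cells were plated overnight at 37 C, then given compounds in DMSO plus TGF-beta1 (added as 0.25 ng/mL solution) for 5 hr. After the bla read, CellTiter-Glo was added to the same wells and luminescence read after 30 min at room temperature.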

Test [6] can be described thus: qHTS assay to identify small molecule agonists of the TGF-beta/Smad signaling pathway - cell viability counter screen (AID 1346829). Note: nearly all actives have a fitted effect of over 45% in size. Note: potency is the fitted concentration of half-maximal effect. Summed up: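 SBE-bla HEK 293T cells plated overnight, compound exposure 5 hr at 37 C. Viability read in the same wells by CellTiter-Glo luminescence after 30 min at room temperature, following the beta-lactamase read.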
A short description of test [7]: qHTS assay to identify small molecule agonists of the TGF-beta/Smad signaling pathway (AID 1346859; active = well fitted activation curve with a large enough effect in the signal ratio in the repeat runs, not every such curve was filed as active; the % refers to the signal ratio; note: series mostly up to about 77 µM). Summed up:
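Reporter line: HEK 293T with stably integrated SBE-controlled beta-lactamase. Compound exposure lasts 5 hr at 37 C and 5% CO2; substrate loading follows for 2 hr at room temperature, with emission read at 460 and 530 nm.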

Test [8] deals with Thyrotropin-releasing hormone receptor (Homo sapiens) (UniProt P34981). Description: qHTS assay to identify small molecule antagonists of the thyrotropin-releasing hormone receptor (TRHR) signaling pathway (AID 1346877; active = well fitted inhibition curve with a large enough effect in the repeat runs, not every such curve was filed as active; note: series mostly up to about 51 µM). The method in brief:
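Screening used HEK293 cells engineered with TRHR, with a brief 5 min room-temperature compound exposure preceding addition of TRH to 1 nM. The read-out was kinetic calcium-dye fluorescence, concentration-response from 15 doses in triplicate.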

Test [9] has as its target Progesterone receptor (Homo sapiens) (UniProt P06401). As to the kind of experiment: qHTS assay to identify small molecule antagonists of the progesterone receptor (PR) signaling pathway (AID 1346795; active = well fitted inhibition curve with a large enough effect in the signal ratio in the repeat runs, not every such curve was filed as active; the % refers to the signal ratio; note: potency is the fitted concentration of half-maximal effect). The method in brief:
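Antagonist mode: compounds tested against 1 nM (final) promegestone stimulation in HEK293T cells expressing PR-UAS-bla reporter, 16 hr at 37C, 5% CO2; beta-lactamase activity detected via B/G FRET substrate after 2 hr at room temperature.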

Test [10] in a line: qHTS assay to identify small molecule agonists of the progesterone receptor (PR) signaling pathway - cell viability counter screen (AID 1346799; calls by dose curve; note: nearly all actives have a fitted effect of over 45% in size). The method in brief: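 Cells (PR-UAS-bla HEK293T) are plated at 3,000/well in 2% charcoal-stripped FBS medium, rested 6 hr, dosed and incubated 16 hr at 37C. CellTiter-Glo is then added and luminescence measured after 30 min at room temperature.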

Sequence of Progesterone receptor (Homo sapiens) (P06401 whole entry, looked up): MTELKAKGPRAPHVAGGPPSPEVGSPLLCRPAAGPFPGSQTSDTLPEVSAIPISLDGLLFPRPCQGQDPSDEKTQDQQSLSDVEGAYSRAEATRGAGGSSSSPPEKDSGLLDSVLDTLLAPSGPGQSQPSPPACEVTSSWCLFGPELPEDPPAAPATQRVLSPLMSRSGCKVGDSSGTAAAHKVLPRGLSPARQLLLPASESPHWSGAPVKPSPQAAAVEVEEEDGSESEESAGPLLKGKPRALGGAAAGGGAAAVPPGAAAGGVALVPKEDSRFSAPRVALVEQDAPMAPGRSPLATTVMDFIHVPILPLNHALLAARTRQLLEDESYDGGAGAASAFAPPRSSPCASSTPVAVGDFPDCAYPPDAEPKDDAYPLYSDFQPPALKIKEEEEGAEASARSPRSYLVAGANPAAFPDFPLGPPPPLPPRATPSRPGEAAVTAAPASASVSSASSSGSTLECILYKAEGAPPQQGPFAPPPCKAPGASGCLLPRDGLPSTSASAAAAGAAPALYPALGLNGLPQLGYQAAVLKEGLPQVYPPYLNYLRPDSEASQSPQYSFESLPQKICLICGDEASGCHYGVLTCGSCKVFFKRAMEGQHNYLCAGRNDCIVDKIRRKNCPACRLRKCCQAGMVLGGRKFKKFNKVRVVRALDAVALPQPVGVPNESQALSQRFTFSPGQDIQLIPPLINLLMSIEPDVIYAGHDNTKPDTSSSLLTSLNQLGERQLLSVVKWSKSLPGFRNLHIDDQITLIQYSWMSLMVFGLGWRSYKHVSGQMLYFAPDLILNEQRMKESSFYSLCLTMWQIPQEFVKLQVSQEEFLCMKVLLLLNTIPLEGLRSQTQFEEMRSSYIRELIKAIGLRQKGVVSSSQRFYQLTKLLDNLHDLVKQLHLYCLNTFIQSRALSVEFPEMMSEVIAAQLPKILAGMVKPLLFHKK
Sequence of Thyrotropin-releasing hormone receptor (Homo sapiens) (P34981 whole entry, looked up): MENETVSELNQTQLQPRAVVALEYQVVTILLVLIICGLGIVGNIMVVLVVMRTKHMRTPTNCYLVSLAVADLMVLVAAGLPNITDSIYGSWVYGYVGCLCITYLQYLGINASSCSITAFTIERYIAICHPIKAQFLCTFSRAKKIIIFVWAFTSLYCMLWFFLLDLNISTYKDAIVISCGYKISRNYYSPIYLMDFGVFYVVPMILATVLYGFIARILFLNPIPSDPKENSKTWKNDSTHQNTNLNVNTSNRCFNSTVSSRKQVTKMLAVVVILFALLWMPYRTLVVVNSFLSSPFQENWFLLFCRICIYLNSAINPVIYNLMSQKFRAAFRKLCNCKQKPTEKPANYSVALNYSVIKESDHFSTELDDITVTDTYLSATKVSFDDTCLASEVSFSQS

With `CCOP(=S)(OCC)Oc1ccc([N+](=O)[O-])cc1`, the outcome in test [1], in test [7] and in [8] was inactive. Moreover, the Potency result in test [2], in test [3], in test [4], in test [5] and in [6] was “inactive” each time.
Turning to `COS(=O)(=O)OC`, the Potency result in test [2], in test [3], in test [9], in test [4], in test [5] and in test [6] was “inactive” each time. Further, the outcome in [10], in [7] and in [8] was inactive.
On to `Cc1cccc(C)c1NC(=O)CN1CCCC1=O`, for which the Potency entry in test [2], in test [3], in [9], in test [4], in test [5] and in test [6] was “inactive” in each case. For the same compound, the result in [10], in test [7] and in test [8] was inactive.
Turning to `COc1cc(-c2ccc(N)c(OC)c2)ccc1N`, the Potency entry in test [2], in test [3], in [5] and in test [6] was “inactive” throughout. In [9], the Potency was 48.8 µM (active) and 27.3 µM (active) and 46.3 µM (active). The outcome in test [10], in [7] and in [8] was inactive.
For the compound `Oc1c(Br)cc(Br)cc1Br`, the call in [1], in [7] and in [8] was inactive. Moreover, the Potency result in test [2], in test [3], in test [4], in [5] and in [6] was “inactive” each time.
For `O=C(O)CCCc1ccc(N(CCCl)CCCl)cc1`, the call in test [1], in [10], in test [7] and in test [8] was inactive. Further, the Potency result in test [2], in test [3], in test [9], in [4], in test [5] and in [6] was “inactive” each time.
Consider `O=C(O)Cc1ccccc1`, for which the Potency result in [2], in [3], in test [9], in test [4], in [5] and in [6] was “inactive” throughout. Besides, the outcome in [10], in [7] and in test [8] was inactive.
As for `C[C@H]1C(=O)O[C@@H]2CCN3CC=C(COC(=O)[C@](C)(O)[C@]1(C)O)[C@H]23`, the outcome in test [1], in test [10], in [7] and in test [8] was inactive. Besides, the Potency result in [2], in [4], in [5] and in test [6] was “inactive” each time.
`OCC(O)CCl` (stereo unspecified): the result in test [1], in [10] and in test [7] was inactive. The Potency result in test [2], in [4], in [5] and in test [6] was “inactive” in each case.
As to `CCCOC(=O)c1ccccc1C(=O)OCCC`, the Potency result in [2], in [3], in test [9], in test [4], in [5] and in test [6] was “inactive” throughout. Moreover, the call in test [10], in [7] and in [8] was inactive.
In the case of `C=CCN=C=S`, the call in test [1], in test [10] and in test [7] was inactive. In addition, the Potency result in [2], in [3], in [9], in test [5] and in test [6] was “inactive” throughout.
`Cc1ccc(N=C=O)cc1N=C=O`: the Potency result in test [2], in [3], in [9], in test [4], in [5] and in test [6] was “inactive” each time. Also, the result in [10], in test [7] and in test [8] was inactive.
In the case of `CNC(=O)O/N=C/C(C)(C)S(C)=O` (stereo unspecified), the compound was classed as inactive in [1], in test [10], in test [7] and in test [8]. Also, the Potency entry in test [2], in [3], in [9] and in [4] was “inactive” throughout. Also, in test [6], the Potency was 24.9 µM (active) and inactive.
As for `O=S(=O)(O)OOS(=O)(=O)O`, the Potency result in test [2], in test [3], in test [9], in test [4], in [5] and in test [6] was “inactive” throughout. Moreover, the result in test [10], in test [7] and in test [8] was inactive.
Regarding `CN(C)CCC#N`, the Potency entry in test [2], in test [3], in test [9], in test [4], in test [5] and in test [6] was “inactive” throughout. Also, the outcome in test [10], in [7] and in test [8] was inactive.
Regarding `CN(C)C(=O)C(c1ccccc1)c1ccccc1`, the Potency entry in test [2], in [3], in test [9], in [4], in [5] and in test [6] was “inactive” each time. In addition, the outcome in test [10], in test [7] and in test [8] was inactive.
In the case of `Nc1ccc(N)cc1`, the Potency in test [2] was 54.7 µM (active) and 54.5 µM (active). Besides, the Potency result in test [3], in test [9], in test [4], in test [5] and in [6] was “inactive” each time. The call in [10], in test [7] and in test [8] was inactive.
Turning to `CNc1cnn(-c2cccc(C(F)(F)F)c2)c(=O)c1Cl`, the Potency result in test [2], in test [3], in test [9], in test [4], in test [5] and in test [6] was “inactive” throughout. In addition, the call in [10], in [7] and in [8] was inactive.
Consider `CC12CC1(C)C(=O)N(c1cc(Cl)cc(Cl)c1)C2=O` (stereo unspecified), for which the Potency entry in test [2], in test [3], in test [4], in test [5] and in [6] was “inactive” in each case. Moreover, the compound was called inactive in [10], in test [7] and in test [8].
In the case of `CNC(=O)O/N=C/C(C)(C)S(C)(=O)=O`, the Potency result in test [2], in test [3], in test [9], in test [4], in [5] and in [6] was “inactive” each time. In addition, the call in test [10], in test [7] and in test [8] was inactive.
As to `COP(=S)(OC)Oc1ccc(SC)c(C)c1`, the Potency result in [2], in [3], in test [4], in test [5] and in test [6] was “inactive” throughout. Moreover, in [9], the Potency was 13.5 µM (active). Besides, the call in test [10], in [7] and in test [8] was inactive.
In the case of `O=[N+]([O-])c1cc([As](=O)(O)O)ccc1O`, the call in test [1], in test [10], in [7] and in [8] was inactive. Besides, the Potency entry in [3], in test [9], in test [4], in test [5] and in [6] was “inactive” each time.
Regarding `CCCCCCCCCCCCCCCCCC(=O)O`, the Potency entry in [2], in test [3], in test [4], in test [5] and in [6] was “inactive” each time. For the same compound, the Potency in test [9] is 10.8 µM (active) and inactive. For the same compound, the compound was classed as inactive in [10] and in test [7].
As to `ClC(Cl)c1ccccc1`, the Potency entry in test [2], in test [3], in test [9], in [4], in test [5] and in [6] was “inactive” throughout. The compound was classed as inactive in test [10], in [7] and in test [8].
`CCSC(=O)N1CCCCCC1`: the compound was called inactive in [1] and in test [7]. Further, the Potency result in [2], in [3], in [9], in [4], in test [5] and in test [6] was “inactive” each time.
